Experimental data: PubChem BioAssay (NCATS)
Records with an inconclusive call do not appear. Calls of active or inactive are those of the source. Calls come from the whole dose curve; as a rule, active = well fitted curve in the direction sought with a large enough effect; inconclusive = small, poorly fitted or top-dose-only effect, or another doubt; inactive = no such curve, though single readings can be large; an effect the other way counts as inactive or inconclusive. Numbered stars: 1 amine (or outer) side, 2 acyl side, 3 side chain; on linkers, the order of the positions; unused ones are H or OH. Bridge positions count the residues as written; N and C are the ends. Square brackets hold non-standard residues; d marks the D form. Peptide text beside a SMILES is read from it. I, II: the chains in the order shown. Actinocin(9to1) = Cc1c2oc3c(C)ccc(C(=O)[*:1])c3nc-2c(C(=O)[*:2])c(N)c1=O; NMeV = CN[C@H](C(=O)O)C(C)C; Sar = CNCC(=O)O

How the values were obtained:
[1] = Cell Viability - LYMP2-001 (AID 921);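 note: cells exposed to compound for 24 h at 37 °C; nearly all actives have a fitted effect of over 70% in size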; note: potency is the fitted concentration of half-maximal effect
Summary of the method: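 Steps: seed 2500 lymphoblastoid cells/well; 5 hr, 37 C; add compound; 24 hr, 37 C; CellTiter-Glo reagent, 30 min room temperature; read luminescence. Concentration-response modeled by Hill equation for AC50.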

[2] = MultiTox-Fluor Cytotoxicity Assay - LYMP1-001 - Dead Cells (AID 946); note: potency is the fitted concentration of half-maximal effect
Summary of the method: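 In this qHTS, 15 uM tetraoctylammonium bromide defined 100% and DMSO defined basal activity. Lymphoblastoid cells (LYMP1-001, 2500 per well) received compound for 16 hr at 37 C before a fluorogenic dead-cell substrate readout at 485/520 nm.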

[3] = MultiTox-Fluor Cytotoxicity Assay - LYMP1-001 - Live Cells (AID 947); note: potency is the fitted concentration of half-maximal effect
[4] = Cell Viability - LYMP1-002 - Assay at 16 hr (AID 948); note: potency is the fitted concentration of half-maximal effect
Summary of the method: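 Seed 2500 LYMP1-002 cells per well in complete medium and hold 5 hr at 37 C. Add compound across a concentration series and incubate 16 hr at 37 C. Add CellTiter-Glo, wait 30 min at room temperature, read luminescence.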

[5] = MultiTox-Fluor Cytotoxicity Assay - LYMP1-002 - Live Cells (AID 955);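 note: cells exposed to compound for 16 hours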; note: potency is the fitted concentration of half-maximal effect
Summary of the method: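 LYMP1-002 lymphoblastoid cells; 2500 cells/well; 16 hr compound exposure, 37 C; MultiTox-Fluor reagent 60 min RT; live-cell fluorescence Ex/Em=405/510; qHTS concentration-response, Hill-equation AC50; tetraoctylammonium bromide positive control.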

[6] = MultiTox-Fluor Cytotoxicity Assay - LYMP1-002 - Dead Cells (AID 960); note: nearly all actives have a fitted effect of over 60% in size; note: potency is the fitted concentration of half-maximal effect
Summary of the method: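 Readout: fluorescence at 485/520 from cell-impermeant bis-AAF-R110 cleaved by proteases leaking from damaged cells. LYMP1-002 lymphoblastoid line, 16 hr compound treatment at 37 C, concentration-response in qHTS format; Hill-equation AC50 values.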

[7] = MultiTox-Fluor Cytotoxicity Assay - LYMP1-003 - Dead Cells (AID 961);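 note: cells exposed to compound for 16 h at 37 °C; nearly all actives have a fitted effect of over 70% in size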; note: potency is the fitted concentration of half-maximal effect
Summary of the method: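 Acute toxicity is scored as increased dead-cell protease activity in human lymphoblastoid LYMP1-003 cells after 16 h compound exposure in complete culture medium. Activity is normalized to DMSO basal and 15 uM tetraoctylammonium bromide as full response.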

[8] = MultiTox-Fluor Cytotoxicity Assay - LYMP1-003 - Live Cells (AID 962);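 note: cells exposed to compound for 16 hours at 37 °C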; note: potency is the fitted concentration of half-maximal effect
Summary of the method: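 Readout: live-cell fluorescence (Ex/Em=405/510) from GF-AFC cleavage after 60 min MultiTox-Fluor reagent at room temperature. Lymphoblastoid LYMP1-003 cells, 16 hr compound treatment, 37 C. Concentration-response fitted to standard Hill equation for AC50.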

[9] = Cell Viability - LYMP2-003 (AID 965);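 note: cells exposed to compounds for 24 h before reading; nearly all actives have a fitted effect of over 50% in size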; note: potency is the fitted concentration of half-maximal effect
Summary of the method: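 Seed 2500 lymphoblastoid cells/well; incubate 5 hr, 37 C; add compounds; incubate 24 hr, 37 C; add CellTiter-Glo, 30 min RT; read luminescence. AC50 from Hill fit.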

[10] = Cell Viability - LYMP2-005 (AID 967);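 note: cells exposed to compound for 24 h at 37 °C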; note: potency is the fitted concentration of half-maximal effect
Summary of the method: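 Acute cytotoxicity is scored as a concentration-dependent drop in intracellular ATP in human lymphoblastoid LYMP2-005 cells after 24 h compound treatment. ATP is quantified by luciferase luminescence, and AC50 is derived by Hill-equation modelling.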

[11] = Cell Viability - LYMP2-004 (AID 966); note: nearly all actives have a fitted effect of over 65% in size; note: potency is the fitted concentration of half-maximal effect
Summary of the method: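 Luminescent ATP read-out (CellTiter-Glo, 30 min RT) after 24 hr compound exposure at 37 C; 2500 lymphoblastoid cells/well, complete medium. Decrease in ATP = cytotoxicity; AC50 from standard Hill model.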

[12] = Confirmation and Secondary Assay for Modulators of Hemoglobin Beta Chain Splicing at IVS2 705 locus (AID 930);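 note: HeLa cells stably expressing the EGFP-705 splicing reporter; GFP fluorescence per well restored by corrected splicing of the IVS2-705 intron in EGFP; series mostly up to about 46 µM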
Summary of the method: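 First, HeLa EGFP-705 cells are seeded at 500/well in Optimem with 2% FCS and left overnight. Next, compound or DMSO is added for 2 days. Finally wells are laser-scanned and total peak GFP intensity scored.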

[13] = target: Muscarinic acetylcholine receptor M1 (Rattus norvegicus) (UniProt P08482); assay: qHTS Assay for Antagonists of Acetylcholine Muscarinic M1 Receptor: Measurement of IP-One Response (AID 944); note: nearly all actives have a fitted effect of over 75% in size; note: potency is the fitted concentration of half-maximal effect
Summary of the method: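 Read-out: HTRF competition between d2-IP1 and Eu-cryptate anti-IP1 antibody, emission 620 and 665 nm. Stimulus was carbachol, EC80 (200 nM), for 30 min in M1-CHO cells (rat receptor), after 10 min compound pre-treatment.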

Measured: Potency

Muscarinic acetylcholine receptor M1 (Rattus norvegicus), sequence (P08482 whole entry, looked up): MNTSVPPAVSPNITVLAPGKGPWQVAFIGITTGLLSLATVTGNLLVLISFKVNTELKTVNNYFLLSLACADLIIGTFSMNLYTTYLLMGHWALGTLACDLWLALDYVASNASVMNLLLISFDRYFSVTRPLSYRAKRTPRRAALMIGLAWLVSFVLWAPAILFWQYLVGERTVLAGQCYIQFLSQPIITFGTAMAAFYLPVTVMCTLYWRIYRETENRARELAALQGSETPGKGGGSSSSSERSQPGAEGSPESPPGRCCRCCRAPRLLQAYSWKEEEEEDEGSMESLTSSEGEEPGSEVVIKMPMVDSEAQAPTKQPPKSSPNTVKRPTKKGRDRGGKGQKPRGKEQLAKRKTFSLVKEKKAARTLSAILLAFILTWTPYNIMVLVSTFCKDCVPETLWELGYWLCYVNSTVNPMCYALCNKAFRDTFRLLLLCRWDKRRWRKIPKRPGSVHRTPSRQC

COc1cccc2c1C(=O)c1c(O)c3c(c(O)c1C2=O)C[C@@](O)(C(C)=O)C[C@@H]3O[C@H]1C[C@H](N)[C@H](O)[C@H](C)O1
active: [1] 1580 nM | [2] 501 nM | [3] 631 nM | [4] 794 nM | [5] 3980 nM | [6] 12600 nM | [7] 1000 nM | [8] 501 nM | [9] 316 nM | [10] 158 nM

CC(O)C(=O)O (stereo unspecified)
not listed: [12] | [13]
inactive: all other assays above

Cc1ccnc(NS(=O)(=O)c2ccc(N)cc2)n1
inactive: [12]

CCCCCCCCCCCCCCCCOP(=O)([O-])OCC[N+](C)(C)C
inactive: [12]

O=C1c2ccccc2C(=O)C1c1ccccc1
inactive: [12]

CCN(CCCc1ccccc1)CCCc1ccccc1
inactive: [12]

CC(=O)O[C@]1(C(C)=O)CC[C@H]2[C@@H]3C[C@H](C)C4=CC(=O)CC[C@]4(C)[C@H]3CC[C@@]21C
active: [1] 31600 nM | [11] 31600 nM
not listed: [9] | [10] | [12] | [13]
inactive: all other assays above

CCOC(=O)n1ccn(C)c1=S
inactive: [12]

CCOc1ccc(Cc2nccc3cc(OCC)c(OCC)cc23)cc1OCC
inactive: [12]

CCCCC1=NC2(CCCC2)C(=O)N1Cc1ccc(-c2ccccc2-c2nn[nH]n2)cc1
inactive: [12]

COc1cccc2c1C(=O)c1c(O)c3c(c(O)c1C2=O)C[C@@](O)(C(=O)CO)C[C@@H]3O[C@H]1C[C@H](N)[C@H](O)[C@H](C)O1
active: [1] 501 nM | [2] 2510 nM | [3] 1580 nM | [4] 3160 nM | [5] 5010 nM | [6] 3160 nM | [7] 6310 nM | [8] 794 nM | [9] 501 nM | [11] 501 nM | [10] 398 nM

CN(C)CC/C=C1\c2ccccc2Sc2ccc(Cl)cc21
inactive: [12]

COc1cc(NS(C)(=O)=O)ccc1Nc1c2ccccc2nc2ccccc12
active: [13] 10000 nM

CC(C)COC(=O)OCN1C(=O)CN(CCN2CC(=O)N(COC(=O)OCC(C)C)C(=O)C2)CC1=O
inactive: [13]

Cc1c2oc3c(C)ccc(C(=O)N[C@@H]4C(=O)N[C@H](C(C)C)C(=O)N5CCC[C@H]5C(=O)N(C)CC(=O)N(C)[C@@H](C(C)C)C(=O)O[C@@H]4C)c3nc-2c(C(=O)N[C@@H]2C(=O)N[C@H](C(C)C)C(=O)N3CCC[C@H]3C(=O)N(C)CC(=O)N(C)[C@@H](C(C)C)C(=O)O[C@@H]2C)c(N)c1=O (I: T[dV]P[Sar][NMeV] / II: T[dV]P[Sar][NMeV]; ester I:1-I:C, II:1-II:C; linker I:N-II:N via Actinocin(9to1))
active: [2] 12.6 nM | [6] 25.1 nM | [7] 50.1 nM

Oc1ccc(Cl)cc1Sc1cc(Cl)ccc1O
inactive: [2] | [8]
